Assay outcomes (PubChem)
In the library only some 3.7% were active in any assay of this set; here they are far more common.
Anthrax LF prot: Bacillus anthracis LF protease inhibitors, primary screen, biochemical, multiplex microsphere, MLPCN library; Lethal factor (Bacillus anthracis), P15917; multiplex microsphere protease cleavage assay; inhibition, % at 10 µM; 360,000 compounds, 0.12% hits; AID 588501, 2011
BoNT-F LC inh: BoNT/F light chain protease inhibitors, primary screen, biochemical, flow cytometry, MLPCN library. Botulinum neurotoxin type F light chain protease (Clostridium botulinum). Multiplex microsphere protease cleavage assay. inhibition, % at 10 µM. 360,000 compounds, 0.22% hits. AID 588497, 2011; in the data active means inhibition above about 35%, passing the limit was not always enough; inconclusive means no clear call, values can overlap the other calls
MazF activator: activators of E. coli MazEF toxin-antitoxin RNase, primary screen, biochemical, fluorescence, uHTS | Endoribonuclease toxin MazF (Escherichia coli (strain K12)), P0AE70 | FAM/BHQ RNA-DNA oligo cleavage fluorescence, 5 h | activation, % at 20 µM | 350,000 compounds, 0.32% hits | AID 504720, 2011; in the data active means activation above about 50%
Target sequence (P0AE70 whole entry, looked up): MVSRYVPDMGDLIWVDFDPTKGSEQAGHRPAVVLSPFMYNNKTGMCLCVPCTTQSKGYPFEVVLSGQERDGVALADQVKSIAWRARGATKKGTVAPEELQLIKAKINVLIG
Autofluor counter: counter-screen for toxin protease inhibitors: compound fluorescence | compound autofluorescence counterscreen, microsphere flow cytometry; hits give high values | fluorescence intensity (no concentration beside the values) | 360,000 compounds, 3.1% hits; in the data active means fluorescence intensity above about 16000; inconclusive means no clear call, values can overlap the other calls
BoNT-A LC inh2: BoNT/A light chain protease inhibitors, primary screen, biochemical, flow cytometry, MLPCN library | AID 588499, 2011 | inhibition, % at 10 µM | 360,000 compounds, 0.17% hits | multiplex microsphere protease substrate cleavage | Botulinum neurotoxin type A light chain protease (Clostridium botulinum A str. ATCC 3502)
Hits are given with their value; . = inactive; ? = inconclusive; / = not tested or not shown; + = active, no number. Unless noted, no stated cut-off is given here; in the data, active means inhibition above about 30%; inconclusive means no clear call, values can overlap the other calls; inactive means below that.

SMILES	Anthrax LF prot	BoNT-F LC inh	MazF activator	Autofluor counter	BoNT-A LC inh2
Cc1ccc(C(=O)N2CCCC(Nc3ccc(F)cc3)C2)cc1C (stereo not given)	.	.	.	.	.
Oc1ccccc1Nc1nc(NCc2ccccc2)c2ccccc2n1	.	.	57	.	.
COc1cccc(-n2nnc3c(=O)n(Cc4ccc(Br)cc4)cnc32)c1	.	.	.	21527	.
COc1cccc(-c2cc(C(=O)NCCc3ccccc3)no2)c1	.	.	.	21462	.
CCCCc1nc(SCC(=O)Nc2cccc(Cl)c2)n[nH]1	.	.	.	.	.
Cc1nc2ccccc2c(=O)n1NC(=O)c1ccco1	.	.	.	.	.
O=C(COC(=O)c1ccccc1NS(=O)(=O)c1cccs1)NC1CCCCC1	.	45.1	.	.	.
CCN(C(C)=O)c1nc(CSc2nnc(NC(C)C)s2)cs1	.	.	.	19610	?
CN1CCN(S(=O)(=O)c2ccc(N(C)Cc3ccc(OC(F)F)cc3)c([N+](=O)[O-])c2)CC1	.	.	.	?	.
Cc1ccccc1CN1CCN(CC(=O)NCc2ccccc2)C1=O	.	.	.	20841	.
CCCNC(=O)c1cc2c(c(-c3cccc(-c4ccccc4F)c3)n1)[C@@H](CCO)N(C(=O)CC1CC1)C2	.	.	/	.	.
O=C1/C(=N\S(=O)(=O)c2cccs2)C([n+]2ccc(CCCc3ccccc3)cc2)=C([O-])c2ccccc21	/	/	.	/	/
O=C(OCc1cn([C@H]2CN(Cc3cccs3)[C@@H](c3ccc(Cl)cc3)C[C@@H]2O)nn1)c1ccccc1	.	.	.	.	.
Cc1ccc(-c2nc(=S)c3c(n2Cc2ccco2)CCCC3)cc1	.	.	.	.	.
Cc1ccc(NC(=O)NC2(C(=O)NCc3ccco3)CCCCC2)cc1	.	.	.	.	.
Nc1ccccc1SC(CC(=O)c1ccccc1)c1cccc([N+](=O)[O-])c1 (stereo not given)	.	.	.	.	.
c1ccc(CNC2=NCCCC2)cc1	.	.	.	.	.
N#CC1=C(N)N2C(=C(C#N)C13CCCCC3)SC1CCCCC12O (stereo not given)	.	.	.	22232	.
COc1ccc(N2CCN(C(=O)c3ccc(C(C)(C)C)cc3)CC2)cc1	.	.	.	.	.
COC(=O)c1ccccc1OCC(=O)NC1CCCCC1	.	.	.	21631	.
CC(C)Sc1nc2ccccc2n1CC(=O)NCc1ccc2c(c1)OCO2	.	.	.	22521	?
O=C1NCCCCC1NS(=O)(=O)c1ccc(Cl)cc1 (stereo not given)	.	.	.	.	.
COc1cccc(-c2cnc(C(O)c3ccc(Cl)c(F)c3)[nH]2)c1 (stereo not given)	.	.	/	.	.
CC(=C/c1ccccc1)/C=N/n1c(-c2ccncc2)n[nH]c1=S	.	.	.	.	.
COc1cc(CNc2ccc(C)c(C)c2)cc(OC)c1OC	.	.	.	17356	.
SMILES	Anthrax LF prot	BoNT-F LC inh	MazF activator	Autofluor counter	BoNT-A LC inh2
Cc1ccc(Nc2nc(Cl)c(C=O)s2)cc1Cl	.	.	52.7	.	.
CCOC(=O)c1sc(NC(=O)c2ccc(CC)s2)nc1C	.	.	.	19861	.
CN=C1SC(CC(=O)Nc2ccc(C(C)=O)cc2)C(=O)N1C (stereo not given)	.	.	.	.	.
Cc1ccc(-c2csc(N/N=C/c3ccco3)n2)cc1	.	.	.	23231	.
c1nc2sc3c(c2c2nnnn12)CCCC3	.	.	.	.	.
O=C(CN1CCN(Cc2ccccc2)C1=O)NCc1ccc(Cl)cc1	.	.	.	.	.
Cc1cc(C)nc(N2CCCC(C(=O)Nc3ccc4nc(C)c(C)nc4c3)C2)n1 (stereo not given)	.	.	.	.	.
COC(=O)CSc1nnc(CNC(=O)c2ccc(S(=O)(=O)N3CCOCC3)cc2)n1C	.	.	.	.	.
COc1ccc(-n2nnnc2S(=O)(=O)Cc2ccc(C(=O)O)cc2)cc1	.	.	.	17765	.
C[C@@H]1CN([C@H](C)CO)C(=O)CCCn2cc(nn2)CO[C@H]1CN(C)C(=O)Nc1ccc2c(c1)OCCO2	.	.	.	.	.
O=C(CN1CCOCC1)Nc1ccc(Cl)cc1	.	?	.	.	.
COC(=O)c1ccccc1NC(=O)CSc1nnc(C(C)NC(=O)c2ccc(Cl)cc2Cl)n1C (stereo not given)	.	.	.	22829	.
O=C(CCC(=O)Nc1ccccc1Cl)NNC(=O)COc1ccc([N+](=O)[O-])cc1	/	/	.	/	/
COc1cc2c(cc1NC(=O)C(C)N1CCN(S(=O)(=O)c3ccc(C)c(C)c3)CC1)oc1ccccc12 (stereo not given)	.	.	.	16646	.
c1ccc(SCc2cn(C[C@H]3CC[C@@H]([C@@H]4CC[C@H](Cn5cc(CSc6ccccc6)nn5)O4)O3)nn2)cc1	.	.	.	.	.
COc1ccc(N2C[C@H](CSC)[C@@H](CC(=O)Nc3ccc(Br)cc3)C2=O)cc1	.	.	.	.	.
O=C(NCc1ccc(F)cc1)c1cccc2c1C(=O)c1ccc(N3CCOCC3)cc1S2(=O)=O	.	.	.	.	.
COc1ccc(-n2ncc3c2CC(C)(C)CC3NC(=O)c2ccnn2C)cc1 (stereo not given)	.	.	.	.	.
COc1ccc(-c2nnc(SCc3nnc(-c4ccccc4)o3)n2-c2ccccc2)cc1	.	.	68.9	.	.
O=c1oc2ccccc2cc1-c1nc(-c2cccs2)cs1	41	.	141	.	58
CC1Cc2ccccc2N1C(=O)C(C)n1cc(C(F)(F)F)cc(Cl)c1=O (stereo not given)	/	/	.	/	/
CCOC(=O)C1=C(C)N=c2s/c(=C/c3ccccc3)c(=O)n2C1c1ccc(OC)c(OC)c1 (stereo not given)	.	.	85	.	.
COc1cccc(OCC(=O)N(Cc2nc(-c3ccc(Cl)cc3)no2)C(C)C)c1	.	.	.	.	.
CCOC(=O)NC(Nc1sc2c(c1C(N)=O)CCCC2)(C(=O)OCC)C(F)(F)F (stereo not given)	.	.	.	20183	?
COC(=O)[C@H](CCSC)NC(=O)NCc1ccccc1F	.	.	.	22106	.
SMILES	Anthrax LF prot	BoNT-F LC inh	MazF activator	Autofluor counter	BoNT-A LC inh2
CC(=O)c1cccc(NC(=S)NC(=O)CC(C)(C)C)c1	.	.	.	25347	.
COc1ccc(N2COC3c4cccc5cccc(c45)C32)cc1 (stereo not given)	.	.	.	20787	.
CCNC(=O)C1(C)CCN(C(=O)c2ccc(-c3ccccc3)cc2)C1 (stereo not given)	.	.	/	.	.
O=c1c2cc(N3CCOCC3)ccc2[nH]c(=S)n1Cc1cccc(Cl)c1	.	.	.	23197	.
COc1ccc(NC(=O)CN(c2cccc(C(F)(F)F)c2)S(C)(=O)=O)cc1OC	.	.	.	20812	.
Cc1ccc(N/C(N)=N/c2nc(CSc3ccc(C)cc3)cc(=O)[nH]2)cc1	.	.	.	23020	.
C=CCN1C=CC(=C/C=C(/C#N)C(=O)OCC)C=C1	.	.	.	.	.
